From PubChem BioAssay
A549 tox: Nrf2 qHTS screen for inhibitors: counterscreen for cytotoxicity. A549 ARE-Fluc cells, CellTiter-Fluor viability, 18-24 h. Potency, µM (top dose mostly 46 µM), for the others: at the top dose activity change, negative = cytotoxicity, actives largely listed as inhibitors. 0.16% of 390,000 active. AID 504648, 2011; also: % is scaled to controls: 0 for no effect and ±100 for the full control effect
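A549 ARE-Fluc cells in 5% FBS OPTI-MEM, 5000 cells/well, rested 2 h then exposed to compounds in concentration-response for 18-24 h at 37 °C. Viability by CellTiter-Fluor fluorescence (Ex 405/Em 525) after 30 min; luciferase luminescence (BugLite, 15 min, RT) read afterwards.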
Nrf2 ARE act: qHTS of Nrf2 Activators; AREc32 ARE-luciferase reporter (MCF7-derived line), luminescence, 24 h; Potency, µM (series often up to 46.1 µM), inactives show top-dose activation, usual class: activators; 0.31% of 410,000 active; AID 624171, 2012; also: % of control where 0% means no effect; nearly all actives have a fitted effect of over 65% in size
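ARE-driven firefly luciferase activity in AREc32 cells measured after a 24 hr compound exposure at 37 deg C, using Steady-Glo reagent and a 30 min room-temperature hold.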
IDH1 R132H inh: qHTS for Inhibitors of mutant isocitrate dehydrogenase 1 (IDH1): qHTS | Isocitrate dehydrogenase [NADP] cytoplasmic (Homo sapiens), O75874 | IDH1-R132H enzyme, NADPH consumption, diaphorase/resazurin fluorescence | Potency, µM (highest dose often 76.6 µM), for inactives: at the highest dose activity change, negative = inhibition, actives largely listed as inhibitors | 0.093% of 390,000 active | AID 602179, 2012; also: % is scaled to controls: 0 for no effect and ±100 for the full control effect; nearly all actives have a fitted effect of over 65% in size
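IDH1-R132H (0.5 ug/mL dispensed) in pH 7.5 Tris buffer was preincubated 30 min with compound, then given a substrate mix of 0.016 mM NADPH and 2 mM alpha-KG for 80 min at room temperature; remaining NADPH was read by diaphorase/resazurin fluorescence.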
ELG1 repair inh: qHTS screen for small molecules that inhibit ELG1-dependent DNA repair in human embryonic kidney (HEK293T) cells expressing luciferase-tagged ELG1; HEK293T ELG1-luciferase reporter, luminescence, 16 h; DNA damage induced by 5-fluorouridine; Potency, µM (highest dose often 46.1 µM), for the others: top-dose activity change, negative = inhibition, actives largely listed as inhibitors; 2.3% of 330,000 active; AID 504467, 2011; also: % is scaled to controls: 0 for no effect and ±100 for the full control effect; nearly all actives have a fitted effect of over 55% in size
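Overnight (16 hr) co-exposure of 2,000 cells/well to 5-fluorouridine and compound at 37 °C preceded detection. Luciferase was quantified via ONE-Glo luminescence; loss of signal denotes inhibition.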
Nrf2 block: Nrf2 qHTS screen for inhibitors; Potency, µM (titrated, usually from 46 µM), for the others: at the top dose activity change, negative = inhibition, actives largely listed as inhibitors; 2.1% of 360,000 active; A549 ARE-Fluc reporter, luciferase luminescence, 18-24 h; also: % is scaled to controls: 0 for no effect and ±100 for the full control effect; nearly all actives have a fitted effect of over 60% in size
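Concentration-response testing used A549 ARE_Fluc cells at 5000 cells/well. Following an 18-24 h compound incubation, viability was read by fluorescence (Ex 405/Em 525) and luciferase output by luminescence.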
ELG1 FLuc counter: qHTS screen for small molecules that inhibit ELG1-dependent DNA repair: Hit Confirmation in Cell-Based Luciferin Assay. Potency, µM (series often up to 46.1 µM), inactives show at the highest dose activity change, negative = inhibition, hits mostly inhibitors. shares compounds with ELG1 repair inh. 3% of 350 active. AID 624247, 2012. cell-free firefly luciferase luminescence counter-screen, ViewLux; also: % is scaled to controls: 0 for no effect and ±100 for the full control effect
ELG1-Luc inh: HTS assay for small molecules that inhibit ELG1-dependent DNA repair in human embryonic kidney (HEK293T) cells expressing luciferase-tagged ELG1: Hit Confirmation; AID 624248, 2012; Potency, µM (titrated, usually from 46.1 µM), inactives show top-dose activity change, negative = inhibition, usual class: inhibitors; shares compounds with ELG1 repair inh; HEK293T ELG1-luciferase levels, luminescence; cells co-treated with 5-fluorouridine; 68% of 670 active; also: % is scaled to controls: 0 for no effect and ±100 for the full control effect; nearly all actives have a fitted effect of over 55% in size
ELG1 MMS Luc: inhibits ELG1-dependent repair under MMS stimulation in HEK293T cells; shares compounds with ELG1 repair inh; HEK293T luciferase-tagged ELG1 level, MMS stimulated; Potency, µM (doses to about 46.1 µM), for inactives: top-dose activity change, negative = inhibition, actives largely listed as inhibitors; 53% of 670 active; AID 624249; also: % is scaled to controls: 0 for no effect and ±100 for the full control effect; nearly all actives have a fitted effect of over 60% in size
ELG1 5-FU: qHTS screen for small molecules that inhibit ELG1-dependent DNA repair: Hit Confirmation with 5FU Viability; shares compounds with ELG1 repair inh; Potency, µM (series often up to 46.1 µM), inactives show at the highest dose activity change, negative = viability loss, most hits filed as cytotoxic; cell viability with 5-FU, ELG1-dependent repair; 670 tested, under 10 active;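 also: ELG1-luc HEK293T cells cotreated with 5-fluorouridine at 10 µM final; viability measured 16 h after compound addition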
ELG1 MMS viab: qHTS screen for small molecules that inhibit ELG1-dependent DNA repair: Hit Confirmation with MMS Viability; Cell viability with MMS, ELG1-dependent DNA repair; shares compounds with ELG1 repair inh; 33% of 670 active; Potency, µM (titrated, usually from 46.1 µM), for inactives: at the highest dose activity change, negative = viability loss, hits mostly cytotoxic; AID 624251, 2012;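 also: ELG1-luc HEK293T cells co-treated with 10 µM MMS; viability read 16 h after compound addition; % is scaled to controls: 0 for no effect and ±100 for the full control effect; nearly all actives have a fitted effect of over 60% in size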
ELG1 unstim viab: qHTS screen for small molecules that inhibit ELG1-dependent DNA repair: Hit Confirmation with Unstimulated Viability Assay; Potency, µM (highest dose often 45.9 µM), without a hit: at the highest dose activity change, negative = loss of viability, usual class: cytotoxic; cell viability counter-screen, unstimulated, luminescence; AID 624252, 2012; shares compounds with ELG1 repair inh; 8% of 900 active;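 also: compound exposure lasted 16 hours before reading; % is scaled to controls: 0 for no effect and ±100 for the full control effect; nearly all actives have a fitted effect of over 55% in size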
FLuc biochem: qHTS screen for small molecules that inhibit ELG1-dependent DNA repair: Hit Confirmation in Biochemical Luciferin Assay; shares compounds with ELG1 repair inh; purified firefly luciferase, luminescence counter-screen; Potency, µM (top dose mostly 57.5 µM), for inactives: at the top dose activity, negative = inhibition, usual class: inhibitors; 10% of 350 active; also: % is scaled to controls: 0 for no effect and ±100 for the full control effect
Numbers without * were called inactive; ? = inconclusive; nt = not tested or not shown. A selection: hits, their analogues and other compounds. The true share with any hit is near 3.8%. Calls follow the shape of the dose curve; as a rule, active = well fitted curve in the direction sought with a large enough effect; inconclusive = small, poorly fitted or top-dose-only effect, or another doubt; inactive = no such curve, though single readings can be large; an effect the other way counts as inactive or inconclusive. Potency is read from the fitted curve at half-maximal effect.

SMILES	A549 tox	Nrf2 ARE act	IDH1 R132H inh	ELG1 repair inh	Nrf2 block	ELG1-Luc inh	ELG1 MMS Luc	ELG1 5-FU	ELG1 MMS viab	ELG1 unstim viab	others
CCOc1ccc(CCNc2nc3c(c(=O)n(C)c(=O)n3C)n2CC)cc1OCC	-8%	-1%	3%	?	?	14µM*	11µM*	4%	-18%	-7%	ELG1 FLuc counter=-11%;FLuc biochem=1%
COCCn1c(N)c(S(=O)(=O)c2cccs2)c2nc3ccccc3nc21	1%	0%	3%	-10%	-5%	nt	nt	nt	nt	nt
CCCC(=O)Nc1cc(-c2nnc(OC)c3ccccc23)ccc1N1CCCCC1	nt	nt	nt	12%	nt	nt	nt	nt	nt	nt
COc1ccc(-c2cc(C(F)(F)F)n3ncc(C(=O)NCC4CCCO4)c3n2)cc1OC (stereo not drawn)	2%	3%	1%	0.58µM*	-11%	0.89µM*	13%	?	-3%	-3%	ELG1 FLuc counter=10%;FLuc biochem=2%
Cc1ccc(-c2csc3ncnc(N4CCN(C(=O)c5ccccc5)CC4)c23)cc1	-14%	5%	-14%	18µM*	?	16µM*	25µM*	?	?	?	ELG1 FLuc counter=?;FLuc biochem=1%
O=C(Nc1ccccc1-c1nc2ccccc2[nH]1)c1ccc(N2C(=O)CCC2=O)cc1	-11%	-1%	3%	1.8µM*	-18%	0.71µM*	?	?	4%	-18%
O=c1cc(-c2ccccc2)oc2ccc(Br)cc12	-1%	?	10%	?	?	nt	nt	nt	nt	-14%
